Measured values reported in the supplement of paper PMC4466140.

The binders below were run against AgAbp1 (assay: SPOT peptide array binding signal intensity (averaged, normalized) (arbitrary units (background-subtracted, floor 0; scale differs between SH3 domains)); higher = stronger binding of the SH3 domain to the peptide).
Procedure: (§1)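 GST-tagged SH3 domains from S. cerevisiae (Sc), A. gossypii (Ag), C. albicans (Ca) and S. pombe (Sp) were incubated at 10 ug/ml overnight at 4 C on cellulose SPOT membranes carrying 292 synthetic 15-mer peptides mined from the S. cerevisiae proteome (cysteines replaced by serines). Binding was detected with anti-GST antibody, HRP secondary and chemiluminescence, quantified with Genespotter, and reported as normalized spot intensities averaged over biological replicates.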

Row | Binder | SPOT peptide array binding signal intensity
1 | LKVTPGRRAPTISKI | 22

What follows are binders tested against AgBbc1 in the same assay as above.
Procedure: as §1

Row | Binder | SPOT peptide array binding signal intensity
2 | LKVTPGRRAPTISKI | 41

Each binder was assayed against AgBem1-D1 in the same assay as above.
Procedure: as §1

Row | Binder | SPOT peptide array binding signal intensity
3 | LKVTPGRRAPTISKI | 63.5

Each binder was assayed against AgBzz1-D1 in the same assay as above.
Procedure: as §1

Row | Binder | SPOT peptide array binding signal intensity
4 | LKVTPGRRAPTISKI | 81

These binders were tested against AgBzz1-D2 in the same assay as above.
Procedure: as §1

Row | Binder | SPOT peptide array binding signal intensity
5 | LKVTPGRRAPTISKI | 24

Each binder was assayed against AgCyk3 in the same assay as above.
Procedure: as §1

Row | Binder | SPOT peptide array binding signal intensity
6 | LKVTPGRRAPTISKI | 3

These binders were tested against AgFus1 in the same assay as above.
Procedure: as §1

Row | Binder | SPOT peptide array binding signal intensity
7 | LKVTPGRRAPTISKI | 22

Each binder was assayed against AgHof1 in the same assay as above.
Procedure: as §1

Row | Binder | SPOT peptide array binding signal intensity
8 | LKVTPGRRAPTISKI | 15

Each binder was assayed against AgHse1 in the same assay as above.
Procedure: as §1

Row | Binder | SPOT peptide array binding signal intensity
9 | LKVTPGRRAPTISKI | 18.5

Each binder was assayed against AgLsb1 in the same assay as above.
Procedure: as §1

Row | Binder | SPOT peptide array binding signal intensity
10 | LKVTPGRRAPTISKI | ≤ 0

These binders were tested against AgLsb4 in the same assay as above.
Procedure: as §1

Row | Binder | SPOT peptide array binding signal intensity
11 | LKVTPGRRAPTISKI | ≤ 0

What follows are binders tested against AgMyo5 in the same assay as above.
Procedure: as §1

Row | Binder | SPOT peptide array binding signal intensity
12 | LKVTPGRRAPTISKI | 5.5

What follows are binders tested against AgNbp2 in the same assay as above.
Procedure: as §1

Row | Binder | SPOT peptide array binding signal intensity
13 | LKVTPGRRAPTISKI | 1920

What follows are binders tested against AgRvs167 in the same assay as above.
Procedure: as §1

Row | Binder | SPOT peptide array binding signal intensity
14 | LKVTPGRRAPTISKI | 1.17

These binders were tested against AgSho1 in the same assay as above.
Procedure: as §1

Row | Binder | SPOT peptide array binding signal intensity
15 | LKVTPGRRAPTISKI | ≤ 0

These binders were tested against AgSla1-D1-D2 in the same assay as above.
Procedure: as §1

Row | Binder | SPOT peptide array binding signal intensity
16 | LKVTPGRRAPTISKI | 7.5

The binders below were run against AgSla1-D3 in the same assay as above.
Procedure: as §1

Row | Binder | SPOT peptide array binding signal intensity
17 | LKVTPGRRAPTISKI | 1

These binders were tested against CaAbp1-D1 in the same assay as above.
Procedure: as §1

Row | Binder | SPOT peptide array binding signal intensity
18 | LKVTPGRRAPTISKI | 435

What follows are binders tested against CaAbp1-D2 in the same assay as above.
Procedure: as §1

Row | Binder | SPOT peptide array binding signal intensity
19 | LKVTPGRRAPTISKI | 160

The binders below were run against CaBbc1 in the same assay as above.
Procedure: as §1

Row | Binder | SPOT peptide array binding signal intensity
20 | LKVTPGRRAPTISKI | 247

The binders below were run against CaBem1-D1 in the same assay as above.
Procedure: as §1

Row | Binder | SPOT peptide array binding signal intensity
21 | LKVTPGRRAPTISKI | 5

Each binder was assayed against CaBzz1-D1 in the same assay as above.
Procedure: as §1

Row | Binder | SPOT peptide array binding signal intensity
22 | LKVTPGRRAPTISKI | 154

These binders were tested against CaBzz1-D2 in the same assay as above.
Procedure: as §1

Row | Binder | SPOT peptide array binding signal intensity
23 | LKVTPGRRAPTISKI | 148

The binders below were run against CaCyk3 in the same assay as above.
Procedure: as §1

Row | Binder | SPOT peptide array binding signal intensity
24 | LKVTPGRRAPTISKI | 18

These binders were tested against CaFus1 in the same assay as above.
Procedure: as §1

Row | Binder | SPOT peptide array binding signal intensity
25 | LKVTPGRRAPTISKI | ≤ 0

The binders below were run against CaHof1 in the same assay as above.
Procedure: as §1

Row | Binder | SPOT peptide array binding signal intensity
26 | LKVTPGRRAPTISKI | 0.5

The binders below were run against CaHse1 in the same assay as above.
Procedure: as §1

Row | Binder | SPOT peptide array binding signal intensity
27 | LKVTPGRRAPTISKI | 0.5

What follows are binders tested against CaLsb1 in the same assay as above.
Procedure: as §1

Row | Binder | SPOT peptide array binding signal intensity
28 | LKVTPGRRAPTISKI | ≤ 0

What follows are binders tested against CaLsb4 in the same assay as above.
Procedure: as §1

Row | Binder | SPOT peptide array binding signal intensity
29 | LKVTPGRRAPTISKI | ≤ 0

These binders were tested against CaMyo5 in the same assay as above.
Procedure: as §1

Row | Binder | SPOT peptide array binding signal intensity
30 | LKVTPGRRAPTISKI | 6.25

These binders were tested against CaNbp2 in the same assay as above.
Procedure: as §1

Row | Binder | SPOT peptide array binding signal intensity
31 | LKVTPGRRAPTISKI | 2720

The binders below were run against CaRvs167 in the same assay as above.
Procedure: as §1

Row | Binder | SPOT peptide array binding signal intensity
32 | LKVTPGRRAPTISKI | 1.5

What follows are binders tested against CaRvs167-3 in the same assay as above.
Procedure: as §1

Row | Binder | SPOT peptide array binding signal intensity
33 | LKVTPGRRAPTISKI | 27.5

Each binder was assayed against CaSho1 in the same assay as above.
Procedure: as §1

Row | Binder | SPOT peptide array binding signal intensity
34 | LKVTPGRRAPTISKI | 15.5

The binders below were run against CaSla1-D1-D2 in the same assay as above.
Procedure: as §1

Row | Binder | SPOT peptide array binding signal intensity
35 | LKVTPGRRAPTISKI | 56

These binders were tested against CaSla1-D3 in the same assay as above.
Procedure: as §1

Row | Binder | SPOT peptide array binding signal intensity
36 | LKVTPGRRAPTISKI | 1.5

These binders were tested against ScAbp1 in the same assay as above.
Procedure: as §1

Row | Binder | SPOT peptide array binding signal intensity
37 | LKVTPGRRAPTISKI | 21

What follows are binders tested against ScBbc1 in the same assay as above.
Procedure: as §1

Row | Binder | SPOT peptide array binding signal intensity
38 | LKVTPGRRAPTISKI | 1.75

Each binder was assayed against ScBem1-D1 in the same assay as above.
Procedure: as §1

Row | Binder | SPOT peptide array binding signal intensity
39 | LKVTPGRRAPTISKI | 9

The binders below were run against ScBzz1-D1 in the same assay as above.
Procedure: as §1

Row | Binder | SPOT peptide array binding signal intensity
40 | LKVTPGRRAPTISKI | 26

What follows are binders tested against ScBzz1-D2 in the same assay as above.
Procedure: as §1

Row | Binder | SPOT peptide array binding signal intensity
41 | LKVTPGRRAPTISKI | 5.5

These binders were tested against ScCyk3 in the same assay as above.
Procedure: as §1

Row | Binder | SPOT peptide array binding signal intensity
42 | LKVTPGRRAPTISKI | 10

These binders were tested against ScFus1 in the same assay as above.
Procedure: as §1

Row | Binder | SPOT peptide array binding signal intensity
43 | LKVTPGRRAPTISKI | 0.5

These binders were tested against ScHof1 in the same assay as above.
Procedure: as §1

Row | Binder | SPOT peptide array binding signal intensity
44 | LKVTPGRRAPTISKI | ≤ 0

These binders were tested against ScHse1 in the same assay as above.
Procedure: as §1

Row | Binder | SPOT peptide array binding signal intensity
45 | LKVTPGRRAPTISKI | 99

Each binder was assayed against ScLsb1 in the same assay as above.
Procedure: as §1

Row | Binder | SPOT peptide array binding signal intensity
46 | LKVTPGRRAPTISKI | ≤ 0

What follows are binders tested against ScLsb2 in the same assay as above.
Procedure: as §1

Row | Binder | SPOT peptide array binding signal intensity
47 | LKVTPGRRAPTISKI | 3

The binders below were run against ScLsb3 in the same assay as above.
Procedure: as §1

Row | Binder | SPOT peptide array binding signal intensity
48 | LKVTPGRRAPTISKI | 21.5

The binders below were run against ScLsb4 in the same assay as above.
Procedure: as §1

Row | Binder | SPOT peptide array binding signal intensity
49 | LKVTPGRRAPTISKI | ≤ 0

These binders were tested against ScMyo3 in the same assay as above.
Procedure: as §1

Row | Binder | SPOT peptide array binding signal intensity
50 | LKVTPGRRAPTISKI | 39.5

The binders below were run against ScMyo5 in the same assay as above.
Procedure: as §1

Row | Binder | SPOT peptide array binding signal intensity
51 | LKVTPGRRAPTISKI | 20.2

What follows are binders tested against ScNbp2 in the same assay as above.
Procedure: as §1

Row | Binder | SPOT peptide array binding signal intensity
52 | LKVTPGRRAPTISKI | 4490

The binders below were run against ScPex13 in the same assay as above.
Procedure: as §1

Row | Binder | SPOT peptide array binding signal intensity
53 | LKVTPGRRAPTISKI | ≤ 0

These binders were tested against ScRvs167 in the same assay as above.
Procedure: as §1

Row | Binder | SPOT peptide array binding signal intensity
54 | LKVTPGRRAPTISKI | 0.333

These binders were tested against ScSho1 in the same assay as above.
Procedure: as §1

Row | Binder | SPOT peptide array binding signal intensity
55 | LKVTPGRRAPTISKI | 33

What follows are binders tested against ScSla1-D1-D2 in the same assay as above.
Procedure: as §1

Row | Binder | SPOT peptide array binding signal intensity
56 | LKVTPGRRAPTISKI | 61.5

Each binder was assayed against ScSla1-D3 in the same assay as above.
Procedure: as §1

Row | Binder | SPOT peptide array binding signal intensity
57 | LKVTPGRRAPTISKI | 32.8

These binders were tested against SpAbp1-D1 in the same assay as above.
Procedure: as §1

Row | Binder | SPOT peptide array binding signal intensity
58 | LKVTPGRRAPTISKI | 170

These binders were tested against SpBbc1 in the same assay as above.
Procedure: as §1

Row | Binder | SPOT peptide array binding signal intensity
59 | LKVTPGRRAPTISKI | 1

What follows are binders tested against SpBzz1-D1 in the same assay as above.
Procedure: as §1

Row | Binder | SPOT peptide array binding signal intensity
60 | LKVTPGRRAPTISKI | 332
